Measured values reported in PubChem BioAssay (Tox21).
Inconclusive results are not listed. Calls of active or inactive are those of the source. Unless noted, the call rests on the fitted dose curve; in most records, active means well fitted curve in the direction sought with a large enough effect in the repeat runs; inconclusive means weak or mixed curves; inactive means no such curve, though single readings can be large; an effect the other way counts as inactive or inconclusive.

Assays:
[1] = qHTS RealTime-Glo MT Cell Viability Assay in HEK293 cells - 0 hour (AID 1224880); further: top concentration of the series differs between compounds; on the % scale 0 is the no-effect control and ±100 the full control effect; nearly all actives have a fitted effect of over 45% in size
Method in brief: (§1)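 Tox21 screen in HEK293 using RealTime-Glo MT chemistry, with cells and reagent co-dispensed. Luminescence proportional to viable cell number was captured at intervals during 40 h compound exposure at 37 C.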

[2] = A CellTox Green Cytotoxicity Assay to monitor cytotoxicity in HEK293 cells - 32 hour (AID 1224881); further: on the % scale 0 is the no-effect control and ±100 the full control effect; nearly all actives have a fitted effect of over 40% in size
Method in brief: (§2)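 Seeding of HEK293 cells together with cytotoxicity dye preceded a 5 h incubation at 37 C/5% CO2. Test compounds in DMSO were then added and fluorescence monitored across 40 h.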

[3] = A CellTox Green Cytotoxicity Assay to monitor cytotoxicity in HepG2 cells - 0 hour (AID 1224882); further: on the % scale 0 is the no-effect control and ±100 the full control effect; nearly all actives have a fitted effect of over 35% in size
Method in brief: (§3)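 Nonlytic assay: viable cells exclude the dye, so fluorescence scales with cell death. HepG2 at 600 cells/well, compounds added after 5 h, signal read across 40 h.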

[4] = A CellTox Green Cytotoxicity Assay to monitor cytotoxicity in HepG2 cells - 32 hour (AID 1224883); further: on the % scale 0 is the no-effect control and ±100 the full control effect; nearly all actives have a fitted effect of over 50% in size
Method in brief: as §3

[5] = A CellTox Green Cytotoxicity Assay to monitor cytotoxicity in HEK293 cells - 8 hour (AID 1224884); further: on the % scale 0 is the no-effect control and ±100 the full control effect; nearly all actives have a fitted effect of over 35% in size
Method in brief: as §2

[6] = qHTS RealTime-Glo MT Cell Viability Assay in HepG2 cells - 16 hour (AID 1224885); further: on the % scale 0 is the no-effect control and ±100 the full control effect; nearly all actives have a fitted effect of over 50% in size
Method in brief: (§4)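 Tox21 10K library screened in qHTS format on HepG2 cells carrying RealTime-Glo reagents. Compounds were added after a 5 h preincubation, and the luminescent signal from continuous culture was measured repeatedly during 40 h treatment.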

[7] = qHTS RealTime-Glo MT Cell Viability Assay in HEK293 cells - 24 hour (AID 1224886); further: nearly all actives have a fitted effect of over 50% in size; further: potency means the concentration at half of the fitted maximal effect; on activity change, negative = cytotoxicity: top concentration of the series differs between compounds; on the % scale 0 is the no-effect control and ±100 the full control effect
Method in brief: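 Luminescence generated by NanoLuc from substrate produced by living HEK293 cells served as the viability signal. Each value reflects the reading at its stated time point during continuous 40 h compound exposure at 37 C.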

[8] = qHTS RealTime-Glo MT Cell Viability Assay in HEK293 cells - 8 hour (AID 1224887); further: nearly all actives have a fitted effect of over 50% in size; further: potency means the concentration at half of the fitted maximal effect; on activity change, negative = cytotoxicity: top concentration of the series differs between compounds; on the % scale 0 is the no-effect control and ±100 the full control effect
Method in brief: as §1

[9] = A CellTox Green Cytotoxicity Assay to monitor cytotoxicity in HEK293 cells - 16 hour (AID 1224888); further: on the % scale 0 is the no-effect control and ±100 the full control effect; nearly all actives have a fitted effect of over 35% in size
Method in brief: as §2

[10] = qHTS RealTime-Glo MT Cell Viability Assay in HepG2 cells - 0 hour (AID 1224889); further: nearly all actives have a fitted effect of over 50% in size; further: potency means the concentration at half of the fitted maximal effect; on activity change, negative = cytotoxicity: on the % scale 0 is the no-effect control and ±100 the full control effect
Method in brief: as §4

[11] = A CellTox Green Cytotoxicity Assay to monitor cytotoxicity in HepG2 cells - 8 hour (AID 1224890); further: on the % scale 0 is the no-effect control and ±100 the full control effect; nearly all actives have a fitted effect of over 45% in size
Method in brief: as §3

[12] = qHTS assay to identify small molecule antagonists of the androgen receptor (AR) signaling pathway using the MDA cell line in the presence of 0.5 nM R1881 - cell viability counter screen (AID 1259242); further: on the % scale 0 is the no-effect control and ±100 the full control effect; nearly all actives have a fitted effect of over 45% in size
Method in brief: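 R1881 at 0.5 nM final stimulated MDA-kb2 cells during 16 hr compound treatment at 37C. Cytotoxicity read: CellTiter-Fluor fluorescence after 30 min.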

[13] = target: Estrogen receptor (Homo sapiens) (UniProt P03372); experiment: qHTS assay to identify small molecule antagonists of the estrogen receptor alpha (ER-alpha) signaling pathway using the BG1 cell line in the presence of 0.1 nM 17-beta-estradiol (AID 1259244)
Estrogen receptor (Homo sapiens), sequence (P03372 whole entry, looked up): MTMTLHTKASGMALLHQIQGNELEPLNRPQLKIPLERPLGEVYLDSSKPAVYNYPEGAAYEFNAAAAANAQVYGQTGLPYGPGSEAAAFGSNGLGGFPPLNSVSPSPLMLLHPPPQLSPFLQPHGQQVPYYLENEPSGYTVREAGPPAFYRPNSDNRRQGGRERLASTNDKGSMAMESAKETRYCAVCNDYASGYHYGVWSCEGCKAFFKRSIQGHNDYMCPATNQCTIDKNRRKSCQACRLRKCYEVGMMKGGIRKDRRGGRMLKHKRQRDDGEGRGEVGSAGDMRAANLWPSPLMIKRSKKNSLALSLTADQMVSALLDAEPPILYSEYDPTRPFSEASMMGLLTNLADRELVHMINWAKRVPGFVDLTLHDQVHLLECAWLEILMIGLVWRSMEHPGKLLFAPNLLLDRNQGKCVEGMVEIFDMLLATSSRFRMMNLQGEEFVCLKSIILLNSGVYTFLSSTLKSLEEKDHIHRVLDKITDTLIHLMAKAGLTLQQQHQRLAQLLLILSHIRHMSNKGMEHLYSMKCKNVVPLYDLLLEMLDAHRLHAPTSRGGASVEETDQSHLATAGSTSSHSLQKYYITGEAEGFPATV
Method in brief: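 VM7Luc4E2; 4xERE-luciferase; 0.1 nM E2 final; 22 h co-incubation, 37C; ONE-Glo luminescence after 30 min at room temperature.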

[14] = qHTS assay to identify small molecule HDAC inhibitors - cell viability counter screen (AID 1259365); further: nearly all actives have a fitted effect of over 50% in size; further: potency means the concentration at half of the fitted maximal effect
Method in brief: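 HCT-116 (wild type), 1,500 cells/well, overnight 37C/5% CO2; compound in DMSO 2hr; CellTiter-Glo 30min RT; luminescence read.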

[15] = qHTS assay to identify small molecule antagonists of the sonic hedgehog signaling (Shh) pathway - cell viability counter screen (AID 1259367); further: nearly all actives have a fitted effect of over 55% in size; further: potency means the concentration at half of the fitted maximal effect
Method in brief: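 NIH/3T3-derived Gli1-Luc reporter cells (2,000 per well) rested 4 hr at 37 C, then received DMSO compounds plus conditioned medium. After 23 hr of treatment, CellTiter-Fluor was added for 1 hr at 37C and fluorescence read.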

[16] = qHTS assay to identify small molecule HDAC inhibitors (AID 1259364); further: potency means the concentration at half of the fitted maximal effect;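 further: wild-type HCT-116 cells with endogenous class I/II HDAC activity; nearly all actives have a fitted effect of over 45% in size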
Method in brief: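 Relative class I and II HDAC activity is taken from the luminogenic signal in HCT-116 cells, with compound exposure 2 hr and reagent development 30 min at room temperature.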

[17] = qHTS assay to identify small molecule agonists of the sonic hedgehog signaling (Shh) pathway - cell viability counter screen (AID 1259366); further: nearly all actives have a fitted effect of over 50% in size; further: potency means the concentration at half of the fitted maximal effect
Method in brief: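 CellTiter-Fluor fluorescence read-out, 1 hr at 37C, added after 23hr compound exposure. Cells: 3T3 Gli1-Luc, an NIH/3T3 clone with stably integrated Gli1-Luc reporter, plated 4hr before compound.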

[18] = qHTS assay to identify small molecule antagonists of the estrogen receptor alpha (ER-alpha) signaling pathway using the BG1 cell line in the presence of 0.1 nM 17-beta-estradiol - cell viability counter screen (AID 1259241); further: on the % scale 0 is the no-effect control and ±100 the full control effect; nearly all actives have a fitted effect of over 40% in size
Method in brief: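 Live-cell protease activity (CellTiter-Fluor fluorescence, 30 min) was read in the same wells after VM7Luc4E2 cells had been exposed to compounds with 0.1 nM 17beta-estradiol for 22 hr at 37C.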

[19] = qHTS assay to identify small molecule phospholipidosis (PLD) inducers (AID 1259344; active means well fitted curve in the direction sought with a large enough effect; an effect the other way counts as inactive or inconclusive; further: on the % scale 0 is the no-effect control and ±100 the full control effect)
Method in brief: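 HepG2 cells on collagen I, attached 4 h at 37 C, were co-treated with compound and LipidTOX Red dye for 24 h at 37 C, then fixed with paraformaldehyde plus Hoechst 33342 and imaged by high-content microscopy for phospholipid accumulation.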

[20] = target: Androgen receptor (Homo sapiens) (UniProt P10275); experiment: qHTS assay to identify small molecule antagonists of the androgen receptor (AR) signaling pathway using the MDA cell line in the presence of 0.5 nM R1881 (AID 1259243)
Androgen receptor (Homo sapiens), sequence (P10275 whole entry, looked up): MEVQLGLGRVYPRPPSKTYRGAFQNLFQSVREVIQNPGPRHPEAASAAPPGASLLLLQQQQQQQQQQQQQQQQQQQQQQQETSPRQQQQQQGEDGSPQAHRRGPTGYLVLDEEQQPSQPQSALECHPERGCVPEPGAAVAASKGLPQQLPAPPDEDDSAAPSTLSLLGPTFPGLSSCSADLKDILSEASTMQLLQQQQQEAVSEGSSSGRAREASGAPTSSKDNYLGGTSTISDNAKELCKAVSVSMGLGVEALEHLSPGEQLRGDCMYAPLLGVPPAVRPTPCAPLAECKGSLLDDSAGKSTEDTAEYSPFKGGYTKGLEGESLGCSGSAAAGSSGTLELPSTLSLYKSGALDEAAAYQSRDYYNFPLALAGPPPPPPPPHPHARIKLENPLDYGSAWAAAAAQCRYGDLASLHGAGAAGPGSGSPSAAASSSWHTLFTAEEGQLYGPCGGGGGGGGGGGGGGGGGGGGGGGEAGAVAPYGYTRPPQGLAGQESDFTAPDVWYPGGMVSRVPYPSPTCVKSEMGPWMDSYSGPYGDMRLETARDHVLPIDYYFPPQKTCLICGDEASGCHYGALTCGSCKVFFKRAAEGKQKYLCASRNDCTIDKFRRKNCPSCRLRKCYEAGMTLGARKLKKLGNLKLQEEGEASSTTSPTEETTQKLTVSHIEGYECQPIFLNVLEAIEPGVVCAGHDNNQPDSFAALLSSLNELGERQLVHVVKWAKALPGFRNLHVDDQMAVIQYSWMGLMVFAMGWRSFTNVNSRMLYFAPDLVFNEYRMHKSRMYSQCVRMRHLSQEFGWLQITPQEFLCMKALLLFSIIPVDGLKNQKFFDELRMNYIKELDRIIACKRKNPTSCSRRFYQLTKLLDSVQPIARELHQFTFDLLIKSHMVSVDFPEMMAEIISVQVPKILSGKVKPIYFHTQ
Method in brief: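 We exposed MDA-kb2 cells to compounds under 0.5 nM R1881 stimulation for 16 hr at 37C and quantified MMTV-driven luciferase by luminescence.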

CCOc1ccc(C(C)(C)COCc2cccc(Oc3ccccc3)c2)cc1
inactive: Potency [1] | Potency [2] | Potency [3] | Potency [4] | Potency [5] | Potency [6] | Potency [7] | Potency [8] | Potency [9] | Potency [10] | Potency [11] | Potency [12] | Potency [13] | Potency [14] | Potency [15]

CC(C)O.CC(C)O.OCCN(CCO)CCO.OCCN(CCO)CCO.[Ti]
inactive: Potency [1] | Potency [2] | Potency [3] | Potency [4] | Potency [5] | Potency [6] | Potency [7] | Potency [8] | Potency [9] | Potency [10] | Potency [11] | Potency [12] | Potency [16] | Potency [14] | Potency [17] | Potency [15]

Nc1ccc(N=Nc2ccc(-c3ccc(N=Nc4c(S(=O)(=O)O)cc5cc(S(=O)(=O)O)c(N=Nc6ccccc6)c(O)c5c4N)cc3)cc2)c(N)c1
active: Potency [16] 15.7 µM | Potency [14] 17.6 µM | Potency [17] 17.6 µM | Potency [15] 19.7 µM
inactive: Potency [1] | Potency [2] | Potency [3] | Potency [4] | Potency [5] | Potency [6] | Potency [7] | Potency [8] | Potency [9] | Potency [11] | Potency [12] | Potency [13]

CO[C@@H]1[C@H](OC(=O)NC(=O)CCl)CC[C@]2(CO2)[C@H]1[C@@]1(C)O[C@@H]1CC=C(C)C
inactive: activity change, negative = cytotoxicity [1] 1.11% [at 15.8 µM] | cytotoxicity increase [2] -3.65% [at 15.8 µM] | cytotoxicity [3] 1.46% [at 15.8 µM] | cytotoxicity increase [4] -1.39% [at 15.8 µM] | cytotoxicity increase [5] -6.32% [at 15.8 µM] | activity change, negative = cytotoxic [6] 1.78% [at 15.8 µM] | activity change, negative = cytotoxicity [7] 14.6% [at 15.8 µM] | activity change, negative = cytotoxicity [8] 6.68% [at 15.8 µM] | activity change, negative = cytotoxicity [10] 0.756% [at 15.8 µM] | cytotoxicity increase [11] -1.9% [at 15.8 µM] | activity change, negative = cytotoxicity [18] -6.95% [at 19 µM] | viability change, negative = cytotoxic [12] -0.0338% [at 19 µM] | activity change, negative = inhibition [13] -0.212% [at 19 µM] | activity change, negative = inhibition [16] -1.01% [at 19 µM] | activity change, negative = cytotoxicity [14] 12.9% [at 19 µM] | viability change, negative = cytotoxic [17] -8.47% [at 19 µM] | viability change, negative = cytotoxic [15] -7.4% [at 19 µM]

CN1C(=O)NC(=O)C(C)(C2=CCCCC2)C1=O (centres undefined)
inactive: Potency [1] | Potency [2] | Potency [3] | Potency [4] | Potency [5] | Potency [6] | Potency [7] | Potency [8] | Potency [9] | Potency [10] | Potency [11] | Potency [12] | outcome [19] | Potency [16] | Potency [14] | Potency [17] | Potency [15]

CC(C)(Cl)[N+](=O)[O-]
inactive: Potency [1] | Potency [2] | Potency [3] | Potency [4] | Potency [5] | Potency [6] | Potency [7] | Potency [8] | Potency [9] | Potency [11] | Potency [12] | Potency [14] | Potency [17] | Potency [15]
active: Potency [10] 6.19 µM

O=Cc1ccc(Cl)cc1Cl
inactive: Potency [1] | Potency [2] | Potency [3] | Potency [4] | Potency [5] | Potency [6] | Potency [7] | Potency [8] | Potency [9] | Potency [10] | Potency [11] | Potency [12] | Potency [14] | Potency [17] | Potency [15]

C=COC(C)=O
inactive: Potency [1] | Potency [2] | Potency [3] | Potency [4] | Potency [5] | Potency [6] | Potency [7] | Potency [8] | Potency [10] | Potency [11] | Potency [18] | Potency [12] | Potency [16] | Potency [14] | Potency [17] | Potency [15]

CCCC(=O)Cl
inactive: Potency [1] | Potency [2] | Potency [3] | Potency [4] | Potency [5] | Potency [6] | Potency [7] | Potency [8] | Potency [10] | Potency [11] | Potency [18] | Potency [12] | Potency [13] | Potency [16] | Potency [14] | Potency [17] | Potency [15]

C=CCOC(C)=O
inactive: Potency [1] | Potency [2] | Potency [3] | Potency [4] | Potency [5] | Potency [6] | Potency [7] | Potency [8] | Potency [11] | Potency [18] | Potency [12] | Potency [13] | Potency [16] | Potency [14] | Potency [17] | Potency [15]
active: Potency [10] 12.1 µM | Potency [20] 26.9 µM

CCCN(CCC)c1c([N+](=O)[O-])cc(S(C)(=O)=O)cc1[N+](=O)[O-]
active: Potency [7] 13.8 µM | Potency [8] 13.8 µM
inactive: Potency [1] | Potency [2] | Potency [3] | Potency [4] | Potency [5] | Potency [6] | Potency [10] | Potency [11] | Potency [18] | Potency [12] | Potency [13] | Potency [16] | Potency [14] | Potency [17] | Potency [15]

C=CC(=O)OCC(C)O (centres undefined)
inactive: Potency [1] | Potency [2] | Potency [3] | Potency [4] | Potency [5] | Potency [6] | Potency [7] | Potency [8] | Potency [10] | Potency [11] | Potency [18] | Potency [12] | Potency [13] | Potency [16] | Potency [14] | Potency [15]

CCCCN(N=O)C(=N)N[N+](=O)[O-]
inactive: Potency [1] | Potency [2] | Potency [3] | Potency [4] | Potency [5] | Potency [6] | Potency [7] | Potency [8] | Potency [10] | Potency [11] | Potency [18] | Potency [12] | Potency [16] | Potency [14] | Potency [17] | Potency [15]

COc1cc(Cl)c(OC)cc1Cl
inactive: Potency [1] | Potency [2] | Potency [3] | Potency [4] | Potency [5] | Potency [6] | Potency [7] | Potency [8] | Potency [10] | Potency [11] | Potency [18] | Potency [12] | Potency [13] | Potency [16] | Potency [14] | Potency [17] | Potency [15]

Cc1ccccc1CCl
inactive: Potency [1] | Potency [2] | Potency [3] | Potency [4] | Potency [5] | Potency [6] | Potency [7] | Potency [8] | Potency [9] | Potency [10] | Potency [11] | Potency [12] | Potency [16] | Potency [14] | Potency [17] | Potency [15]
